Test results from PubChem BioAssay (NCATS).
Where “and” joins values, the source holds several entries; their conditions need not be identical. Equal entries are not always repeated. Records with an inconclusive call do not appear. Calls of active or inactive are those of the source. Unless noted, the call rests on the fitted dose curve; in most records, active means well fitted curve in the direction sought with a large enough effect; inconclusive means small, poorly fitted or top-dose-only effect, or another doubt; inactive means no such curve, though single readings can be large; an effect the other way counts as inactive or inconclusive.

Assays:
[1] = molecular target: Cytochrome P450 1A2 (Homo sapiens) (UniProt P05177); experiment: p450-cyp1a2 (AID 410; calls by dose curve; further: potency means the concentration at half of the fitted maximal effect)
Method in brief: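 Human CYP1A2 (20nM) demethylated Luciferin-ME at its Km (100uM) in 100mM KPO4. After 10 min compound preincubation, NADPH regeneration ran the reaction 60 min at room temperature. Luciferin was read by luminescence, normalized to 57 uM furafylline.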

[2] = NFAT Signaling Pathway (AID 444; active means well fitted curve in either direction with a large enough effect, not every such curve was filed as active;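 further: carbachol stimulus at about its EC50 of 1 µM final; on the % scale 0 is the no-effect control and ±100 the full control effect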); conditions: Jurkat NFAT-bla M1, carbachol, beta-lactamase ratio, 5 h; at 38 µM (top of the series)
Method in brief: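 Jurkat cells carrying an NFAT-driven β-lactamase reporter and co-transfected muscarinic M1 receptor were treated with compound plus carbachol (1 uM final, an EC50 level) for 5 h at 37 °C. CCF4 loading followed for 1 h at RT; 460/530 nm ratio gave %activity.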

[3] = Stat Signaling Pathway (AID 446; active means well fitted curve in either direction with a large enough effect, not every such curve was filed as active;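 further: ME-180 cervical cancer cells given 40 pM IL-6 alongside compound; SIE-controlled beta-lactamase reporter measured as 460/530 nm FRET emission ratio; on the % scale 0 is the no-effect control and ±100 the full control effect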); conditions: ME-180 SIE beta-lactamase reporter, IL-6 stimulated, 5 h; at 38 µM (top of the series)
Method in brief: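 ME-180 SIE-bla cells; overnight plating; cpd + IL-6 40 pM, 5 h, 37 C; LiveBLAzer 2.5 h RT; 460/530 nm emission ratio. Normalized to 300 pM IL-6 and 125 nM JAK inhibitor controls.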

[4] = molecular target: Glucocorticoid receptor (Homo sapiens) (UniProt P04150); experiment: GR-GFP Redistribution (AID 450;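 active means compounds whose dose series gives a full or clear partial fitted curve of increased nuclear translocation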; further: potency means the concentration at half of the fitted maximal effect); conditions: U2OS GR-GFP nuclear translocation, laser cytometry, 2 h
[5] = molecular target: Glucocorticoid receptor (Homo sapiens) (UniProt P04150); experiment: GR-EFC Redistribution (AID 451; calls by dose curve; further: potency means the concentration at half of the fitted maximal effect); conditions: CHO-K1 GR-EFC translocation, beta-gal luminescence, 2 h
Method in brief: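 CHO-K1 cells stably expressing nuclear-localized β-gal enzyme acceptor and GR fused C-terminally to the enzyme donor fragment; ligand-driven nuclear translocation restores β-gal by complementation. Compounds titrated up to 46 uM final, 2 h at 37 °C; luminescence read.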

[6] = molecular target: Mitogen-activated protein kinase 10 (Mus musculus) (UniProt Q61831); experiment: JNK3 AlphaScreen Assay (AID 530; active means well fitted curve in either direction with a large enough effect, not every such curve was filed as active;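 further: kinase came from lysate of stimulated human HepG2 cells; signal reports phosphorylation of biotinylated GST-cJun 1-79 at Ser73 with 10 µM ATP; on the % scale 0 is the no-effect control and ±100 the full control effect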)
Method in brief: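 JNK3 came from HepG2 lysates pre-activated with IL-1beta and TNF-alpha and phosphorylated biotinylated GST-cJun (1-79) at 10 uM ATP, pH 7.6, room temperature. Compounds were titrated. AlphaScreen signal used anti-phospho-cJun (Ser73) antibody.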

[7] = molecular target: 3',5'-cyclic-AMP phosphodiesterase 4B (Homo sapiens) (UniProt Q07343); experiment: qHTS Assay for Inhibitors of PDE-IV (AID 607; active means well fitted activation curve with a large enough effect in the main read-out, with a control signal flat, not every such curve was filed as active; further: % of control where 0% means no effect)
Method in brief: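 ACTOne HEK293 cells carry a modified cAMP-gated CNG channel and express endogenous PDE4; plated 1000 cells/well, compounds up to 22.9 uM final. Membrane-potential dye fluorescence (ex 535/em 590) was read; parental cells received 10 uM forskolin + 100 uM RO 20-1724.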

[8] = molecular target: Guanine nucleotide-binding protein G(i) subunit alpha-1 (Homo sapiens) (UniProt P63096); experiment: qHTS Assay for Inhibitors of RGS12 GoLoco Motif Activity (Green Fluorophore) (AID 879);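 further: 0% = labeled peptide with Gαi1 and full inhibition = labeled peptide alone without protein; negative values mean loss of peptide binding seen as reduced polarization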
Method in brief: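 Fluorescence polarization assay: 50 nM Gαi1 with 10 nM FITC-labeled RGS12 GoLoco peptide in 10 mM Tris pH 7.5, 150 mM NaCl, 0.1 mM GDP, 0.05% NP40, 10 min at room temperature with compound.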

[9] = molecular target: Cytochrome P450 2C9 (Homo sapiens) (UniProt P11712); experiment: qHTS Assay for Inhibitors and Substrates of Cytochrome P450 2C9 (AID 883); further: potency means the concentration at half of the fitted maximal effect; nearly all actives have a fitted effect of over 60% in size
Method in brief: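 Human CYP2C9 (10nM) hydroxylated Luciferin-H (100uM, at its KM) to luciferin in 25mM KPO4. Compound was preincubated 10 min at 37C, then NADPH regeneration started a 60 min reaction at 37C. Luminescence was read after detection reagent, normalized to 57uM sulphaphenazole.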

[10] = molecular target: Pyruvate kinase (Leishmania mexicana) (UniProt Q27686); experiment: qHTS Validation Assay for Inhibitors of Leishmania Mexicana Pyruvate Kinase (AID 945);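 further: 0% = DMSO only neutral control wells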
Method in brief: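 The enzyme is a highly purified E451W mutant of LmPYK used at 0.2 nM. It converts 0.5 mM PEP and 0.1 mM ADP over 1 h at room temperature; product ATP is quantified by luciferase luminescence relative to DMSO controls.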

[11] = molecular target: Pyruvate kinase PKM (Homo sapiens) (UniProt P14618); experiment: qHTS Assay for Activators of Human Muscle Pyruvate Kinase (AID 954; active means well fitted curve in the direction sought with a large enough effect, not every such curve was filed as active;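 further: 0% = uninhibited enzyme and -100% = no enzyme or full thiadiazolimine inhibition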)
Method in brief: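 Luminescence from a luciferase ATP-detection/stop reagent reported PKM2 activity. Reactions contained 0.1 nM purified human enzyme, 0.5 mM PEP, 0.1 mM ADP and 7 mM MgCl2 at pH 7.2, run 1 h at RT.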

[12] = molecular target: Alpha-galactosidase A (Homo sapiens) (UniProt P06280); experiment: Counterscreen for Glucocerebrosidase Inhibitors: qHTS Assay for Human alpha-Galactosidase at pH 4.5 (AID 992); further: 0% is about no effect
Method in brief: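 Enzyme at 2 nM final was combined with compound (0.7 nM to 77 uM) and 80 uM 4-methylumbelliferyl alpha-D-galactopyranoside in 50 mM citric acid, 0.005% Tween-20, pH 4.5. After 20 min at room temperature, fluorescence was read (Ex 365/Em 440 nm); AC50 came from Hill fits.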

[13] = molecular target: alpha-glucosidase (Oryza sativa, rice) (UniProt Q653V4); experiment: Counterscreen for Glucocerebrosidase Inhibitors: qHTS Assay for Rice alpha-Glucosidase at pH 5.0 (AID 997);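 further: 0% = full activity with enzyme and -100% = basal without enzyme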
Method in brief: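 Rice alpha-glucosidase (4 nM final) with 400 uM 4-methylumbelliferyl-alpha-D-glucopyranoside in citrate buffer pH 5.0, 20 min at room temperature, stopped at pH 10; fluorescence 365/440 nm, compounds 0.7 nM–77 uM, AC50 from Hill fits.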

[14] = Validation of Assay for Modulators of Lamin A Splicing (AID 1459; active means well fitted curve in the direction sought with a large enough effect in the signal ratio; the % refers to the signal ratio;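 further: cells exposed to compound for two days before reading; 0% is about no effect; ratio rise marks activators and ratio drop marks inhibitors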)
Method in brief: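 HeLa S3 lamin A-EGFP/DsRed2 stable clone, 600 cells/well, Opti-MEM 2% FBS; compounds by pin tool; 48 hrs, 37 °C/5% CO2; Acumen 488 nm scan, objects 10-100 um; GFP/RFP intensity ratio.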

[15] = qHTS Assay for Lipid Storage Modulators (AID 1519; calls by dose curve); conditions: Drosophila S3 cells, BODIPY lipid droplet/cell ratio, laser cytometry, cells loaded with oleic acid
Method in brief: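 Cells seeded at 5,000 per well were treated with compounds over a concentration series and loaded with oleic acid (400 uM, as added). Lipid droplet fluorescence (488 nm excitation, 500-530 nm channel) was read by laser-scanning cytometry and normalized to 20 uM Triacsin C.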

[16] = molecular target: DNA repair nuclease/redox regulator APEX1 (Homo sapiens) (UniProt P27695); experiment: qHTS Validation Assay for Inhibitors of the Human Apurinic/apyrimidinic Endonuclease 1 (APE1) (AID 1705;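 further: TAMRA fluorescence gain over two minutes as APE1 cuts a quenched THF abasic duplex; on the % scale 0 is the no-effect control and ±100 the full control effect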)
Method in brief: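 qHTS, 1536-well. APE1 + cpd 15 min RT → 50 nM TAMRA/BHQ-2 THF-abasic dsDNA substrate → kinetic fluorescence, 3 reads/60 s; delta(read3−read1) = reaction progress. No-enzyme buffer = negative control.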

[17] = Counterscreen for APE1 Inhibitors: Fluorescent Dye Displacement Validation Assay (AID 1707);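 further: plate controls were ThO with dsDNA and no compound for no effect and ThO without dsDNA for full effect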
Method in brief: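 Thiazole Orange displacement from dsDNA: 250 nM ThO with 50 nM TAMRA-labelled abasic-site (tetrahydrofuran) duplex in 50 mM Tris-HCl pH7.5, 50mM NaCl, 2 mM MgCl2, 0.01% Tween-20. Loss of endpoint fluorescence (ex 480 nm, em 540 nm) flags DNA binders.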

[18] = molecular target: Endonuclease 4 (Escherichia coli (strain K12)) (UniProt P0A6C1); experiment: Counterscreen for APE1 Inhibitors: qHTS Validation Assay for Inhibitors of Endonuclease IV (AID 1708); further: on the % scale 0 is the no-effect control and ±100 the full control effect
Method in brief: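 2 nM enzyme was preincubated with compounds for 15 min at room temperature in 50 mM Tris-HCl pH 7.5, 50 mM NaCl, 2 mM MgCl2, 1 mM DTT, 0.01% Tween-20. 50 nM THF-abasic TAMRA/BHQ-2 duplex substrate started the reaction.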

Chain of Glucocorticoid receptor (Homo sapiens) (P04150 whole entry, looked up, the tested form may be a part): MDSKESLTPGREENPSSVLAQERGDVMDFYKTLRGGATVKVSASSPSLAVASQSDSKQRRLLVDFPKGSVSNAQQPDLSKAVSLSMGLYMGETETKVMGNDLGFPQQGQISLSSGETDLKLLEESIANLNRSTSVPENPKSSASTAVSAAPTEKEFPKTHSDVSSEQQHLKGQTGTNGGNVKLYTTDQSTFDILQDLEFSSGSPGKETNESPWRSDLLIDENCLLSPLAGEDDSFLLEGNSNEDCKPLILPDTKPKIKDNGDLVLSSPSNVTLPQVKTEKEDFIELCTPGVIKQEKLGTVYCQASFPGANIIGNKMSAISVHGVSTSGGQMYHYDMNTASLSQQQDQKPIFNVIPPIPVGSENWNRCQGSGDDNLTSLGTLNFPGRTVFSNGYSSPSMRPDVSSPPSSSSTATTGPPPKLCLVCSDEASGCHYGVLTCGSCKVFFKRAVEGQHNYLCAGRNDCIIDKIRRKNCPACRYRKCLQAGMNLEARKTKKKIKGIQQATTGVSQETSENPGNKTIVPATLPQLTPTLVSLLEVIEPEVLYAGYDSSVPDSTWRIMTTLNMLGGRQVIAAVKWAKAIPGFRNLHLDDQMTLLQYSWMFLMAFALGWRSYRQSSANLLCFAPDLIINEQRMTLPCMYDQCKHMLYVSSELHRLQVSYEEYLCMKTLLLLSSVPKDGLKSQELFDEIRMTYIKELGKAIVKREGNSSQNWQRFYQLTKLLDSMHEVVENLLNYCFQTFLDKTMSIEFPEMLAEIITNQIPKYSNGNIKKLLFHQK
Chain of 3',5'-cyclic-AMP phosphodiesterase 4B (Homo sapiens) (Q07343 whole entry, looked up): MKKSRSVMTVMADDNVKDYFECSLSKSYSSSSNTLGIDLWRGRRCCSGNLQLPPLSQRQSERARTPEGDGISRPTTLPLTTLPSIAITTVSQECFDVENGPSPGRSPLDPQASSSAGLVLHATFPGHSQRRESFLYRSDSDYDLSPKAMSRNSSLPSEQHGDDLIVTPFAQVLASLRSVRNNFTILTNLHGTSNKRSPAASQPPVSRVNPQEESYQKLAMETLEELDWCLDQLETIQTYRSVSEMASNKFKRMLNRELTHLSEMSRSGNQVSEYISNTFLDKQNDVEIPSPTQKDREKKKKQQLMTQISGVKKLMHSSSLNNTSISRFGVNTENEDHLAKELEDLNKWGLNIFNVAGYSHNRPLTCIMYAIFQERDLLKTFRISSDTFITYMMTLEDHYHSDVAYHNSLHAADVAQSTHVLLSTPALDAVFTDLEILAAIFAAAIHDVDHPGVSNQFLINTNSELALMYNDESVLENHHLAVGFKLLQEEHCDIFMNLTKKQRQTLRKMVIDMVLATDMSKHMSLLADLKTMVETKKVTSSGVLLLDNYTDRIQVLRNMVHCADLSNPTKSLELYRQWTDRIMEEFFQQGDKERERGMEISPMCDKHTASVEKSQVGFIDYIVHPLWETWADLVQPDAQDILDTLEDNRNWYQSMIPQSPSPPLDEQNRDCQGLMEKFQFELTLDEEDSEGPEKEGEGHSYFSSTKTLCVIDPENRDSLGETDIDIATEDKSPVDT
Chain of Cytochrome P450 1A2 (Homo sapiens) (P05177 whole entry, looked up): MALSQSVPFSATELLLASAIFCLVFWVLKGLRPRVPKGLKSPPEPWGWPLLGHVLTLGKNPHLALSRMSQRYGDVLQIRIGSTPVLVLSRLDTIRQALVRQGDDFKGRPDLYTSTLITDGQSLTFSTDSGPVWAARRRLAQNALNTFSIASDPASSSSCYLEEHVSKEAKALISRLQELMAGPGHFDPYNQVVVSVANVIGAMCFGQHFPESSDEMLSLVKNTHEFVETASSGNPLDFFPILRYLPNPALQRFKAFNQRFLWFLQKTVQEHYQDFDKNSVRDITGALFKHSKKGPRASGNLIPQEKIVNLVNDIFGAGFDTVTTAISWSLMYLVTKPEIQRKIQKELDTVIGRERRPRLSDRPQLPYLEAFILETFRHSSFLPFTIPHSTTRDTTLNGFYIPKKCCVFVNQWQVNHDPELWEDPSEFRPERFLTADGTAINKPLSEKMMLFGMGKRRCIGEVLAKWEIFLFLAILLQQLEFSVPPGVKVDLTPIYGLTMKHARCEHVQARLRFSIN
Chain of Alpha-galactosidase A (Homo sapiens) (P06280 whole entry, looked up): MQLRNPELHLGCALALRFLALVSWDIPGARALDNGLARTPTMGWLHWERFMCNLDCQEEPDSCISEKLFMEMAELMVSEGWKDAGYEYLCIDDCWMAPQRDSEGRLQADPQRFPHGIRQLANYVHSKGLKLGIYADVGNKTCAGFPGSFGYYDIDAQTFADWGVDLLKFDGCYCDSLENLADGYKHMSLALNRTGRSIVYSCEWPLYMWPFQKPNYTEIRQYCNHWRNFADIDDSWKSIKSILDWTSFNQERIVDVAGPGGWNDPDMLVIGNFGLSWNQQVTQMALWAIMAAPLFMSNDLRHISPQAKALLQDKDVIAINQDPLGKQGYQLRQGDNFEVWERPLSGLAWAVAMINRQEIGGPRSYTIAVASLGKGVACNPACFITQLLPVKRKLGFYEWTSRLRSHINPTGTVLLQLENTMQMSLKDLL
Chain of Guanine nucleotide-binding protein G(i) subunit alpha-1 (Homo sapiens) (P63096 whole entry, looked up): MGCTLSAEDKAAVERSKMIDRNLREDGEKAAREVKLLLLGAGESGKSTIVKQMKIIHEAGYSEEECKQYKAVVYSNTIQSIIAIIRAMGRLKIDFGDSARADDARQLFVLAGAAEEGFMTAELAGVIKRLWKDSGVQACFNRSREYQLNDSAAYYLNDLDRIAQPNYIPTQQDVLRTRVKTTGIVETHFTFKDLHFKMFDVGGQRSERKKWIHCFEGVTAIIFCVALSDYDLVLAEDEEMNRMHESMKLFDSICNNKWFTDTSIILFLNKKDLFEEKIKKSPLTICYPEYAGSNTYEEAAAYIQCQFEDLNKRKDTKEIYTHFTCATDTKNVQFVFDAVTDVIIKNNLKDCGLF
Chain of DNA repair nuclease/redox regulator APEX1 (Homo sapiens) (P27695 whole entry, looked up): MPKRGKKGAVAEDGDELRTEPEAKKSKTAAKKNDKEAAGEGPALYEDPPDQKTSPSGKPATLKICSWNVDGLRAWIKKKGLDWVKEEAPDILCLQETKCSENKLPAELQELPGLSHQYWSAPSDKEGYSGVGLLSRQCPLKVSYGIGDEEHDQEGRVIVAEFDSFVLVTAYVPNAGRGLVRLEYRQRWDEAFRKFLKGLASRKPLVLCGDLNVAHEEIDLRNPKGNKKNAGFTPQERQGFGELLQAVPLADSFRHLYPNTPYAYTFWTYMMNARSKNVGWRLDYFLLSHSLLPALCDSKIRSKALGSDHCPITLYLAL
Chain of Pyruvate kinase PKM (Homo sapiens) (P14618 whole entry, looked up): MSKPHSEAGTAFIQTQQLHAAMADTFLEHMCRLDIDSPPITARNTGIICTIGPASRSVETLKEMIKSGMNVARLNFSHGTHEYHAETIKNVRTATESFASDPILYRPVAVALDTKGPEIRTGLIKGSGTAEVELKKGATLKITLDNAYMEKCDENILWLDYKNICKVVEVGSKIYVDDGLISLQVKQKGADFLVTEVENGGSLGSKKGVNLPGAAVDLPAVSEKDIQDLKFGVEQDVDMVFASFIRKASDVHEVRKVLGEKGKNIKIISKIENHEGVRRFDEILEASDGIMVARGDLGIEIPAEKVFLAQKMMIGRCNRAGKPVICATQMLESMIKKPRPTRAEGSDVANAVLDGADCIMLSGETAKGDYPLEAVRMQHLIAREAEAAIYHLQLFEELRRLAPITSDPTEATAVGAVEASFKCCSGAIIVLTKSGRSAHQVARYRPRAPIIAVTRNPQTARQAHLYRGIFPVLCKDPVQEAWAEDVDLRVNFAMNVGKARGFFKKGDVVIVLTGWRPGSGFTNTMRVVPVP
Chain of Pyruvate kinase (Leishmania mexicana) (Q27686 2-499 E452W): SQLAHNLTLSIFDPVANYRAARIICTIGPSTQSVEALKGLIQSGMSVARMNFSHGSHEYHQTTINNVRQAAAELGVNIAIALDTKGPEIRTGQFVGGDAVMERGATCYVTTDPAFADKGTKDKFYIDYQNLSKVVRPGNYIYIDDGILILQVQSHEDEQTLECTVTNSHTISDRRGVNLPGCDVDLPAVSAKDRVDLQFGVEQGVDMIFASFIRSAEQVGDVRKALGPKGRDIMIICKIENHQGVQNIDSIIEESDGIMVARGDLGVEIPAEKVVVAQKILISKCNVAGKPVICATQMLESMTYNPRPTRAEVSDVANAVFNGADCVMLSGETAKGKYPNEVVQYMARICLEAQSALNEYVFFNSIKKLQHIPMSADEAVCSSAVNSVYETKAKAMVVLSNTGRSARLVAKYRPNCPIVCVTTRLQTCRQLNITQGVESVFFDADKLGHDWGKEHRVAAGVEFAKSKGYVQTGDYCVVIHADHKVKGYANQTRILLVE
Chain of Cytochrome P450 2C9 (Homo sapiens) (P11712 whole entry, looked up): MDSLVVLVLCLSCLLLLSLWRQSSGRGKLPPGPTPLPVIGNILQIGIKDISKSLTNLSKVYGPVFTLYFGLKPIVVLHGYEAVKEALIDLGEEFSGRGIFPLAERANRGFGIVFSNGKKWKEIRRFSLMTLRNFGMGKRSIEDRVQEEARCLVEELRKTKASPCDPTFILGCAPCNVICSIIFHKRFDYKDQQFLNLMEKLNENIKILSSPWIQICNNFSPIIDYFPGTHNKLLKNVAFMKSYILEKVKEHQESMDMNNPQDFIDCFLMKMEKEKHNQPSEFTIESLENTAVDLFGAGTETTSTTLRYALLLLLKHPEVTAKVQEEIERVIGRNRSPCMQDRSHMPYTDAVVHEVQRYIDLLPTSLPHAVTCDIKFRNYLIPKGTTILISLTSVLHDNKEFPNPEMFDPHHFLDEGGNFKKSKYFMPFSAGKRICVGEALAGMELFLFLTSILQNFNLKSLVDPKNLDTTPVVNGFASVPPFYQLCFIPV

O=C(OCCN1CCCCC1)c1c[nH]c2ccccc12
-19.5%: max response ([15]; measured here: cell count channel max response)
active: Potency [1] 12.6 µM and 15.8 µM | Potency [9] 2 µM
-30.4%: max response ([15]; measured here: lipid channel max response)
inactive: activity change, negative = inhibition [2] -11% | activity, negative = inhibition [3] -6.33% | Potency [4] > 46 µM | Potency [5] > 46 µM | Potency [6] | Potency [7] | outcome [8] | Potency [10] | outcome [11] | outcome [12] | outcome [13] | outcome [14] | activity change, negative = inhibition ([15]; at 57.5 µM (top of the series)) -1.63% | Potency [16] | Potency [17] | Potency [18]
